# Data as given in PubChem BioAssay (NCATS).
# Unmarked numbers belong to inactive results. Active and inactive are the calls of the source. No stated cut-off is given here; in the data, active means potency below about 10 µM; inactive means the rest.
# Target: Lysosomal acid glucosylceramidase (Homo sapiens) (UniProt P04062)
# Experiment: Glucocerebrosidase-p2 (AID 348)
# Conditions: purified GBA, blue fluorogenic substrate, 40 min
# Summary of the method: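 Normal human glucocerebrosidase (0.2 nM) with blue fluorogenic substrate (80 uM final) in citrate/phosphate pH 5.9 with 10mM sodium taurocholate, 0.01% tween-20; 40 min RT, NaOH/glycine stop; fluorescence Ex 365/Em 440; AC50 from a titration from 0.6 nM upwards.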
# Potency means the concentration at half of the fitted maximal effect.
# Lysosomal acid glucosylceramidase (Homo sapiens), sequence (P04062 whole entry, looked up): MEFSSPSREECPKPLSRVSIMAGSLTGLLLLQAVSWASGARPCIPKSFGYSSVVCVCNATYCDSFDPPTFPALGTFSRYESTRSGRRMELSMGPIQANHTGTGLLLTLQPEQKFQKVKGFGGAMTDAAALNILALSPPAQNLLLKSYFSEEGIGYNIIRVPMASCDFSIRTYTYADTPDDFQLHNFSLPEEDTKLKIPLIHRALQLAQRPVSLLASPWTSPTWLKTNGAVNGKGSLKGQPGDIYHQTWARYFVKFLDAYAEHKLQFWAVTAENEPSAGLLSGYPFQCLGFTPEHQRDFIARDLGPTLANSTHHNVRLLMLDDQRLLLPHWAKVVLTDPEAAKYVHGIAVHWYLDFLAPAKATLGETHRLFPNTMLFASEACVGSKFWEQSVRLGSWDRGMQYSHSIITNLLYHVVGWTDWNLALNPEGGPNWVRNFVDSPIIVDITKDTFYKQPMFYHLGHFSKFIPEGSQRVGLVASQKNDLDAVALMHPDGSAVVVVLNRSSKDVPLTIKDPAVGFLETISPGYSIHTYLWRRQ
row,Structure (SMILES),Potency
1,CN(C)CCCN1c2ccccc2Sc2ccc3ccccc3c21,> 11.4 µM
2,ClC(=Nc1cccc2ccccc12)N(c1ccccc1)c1ccccc1,> 11.4 µM
3,O=C(c1ccncc1)N1CCC2(CCCN(c3cccc(-c4ccccc4)c3)C2)CC1,> 11.4 µM
4,Cc1ccc(-c2nc(-c3nccc4ccccc34)oc2-c2ccccc2)cc1,> 11.4 µM
5,COc1ccc2c(c1)N(CC[C@H]1CCCCN1C)c1ccccc1S2,> 11.4 µM
6,COc1ccc(Oc2ncc3nc(CCc4ccccc4)c(=O)n(C4CC4)c3n2)cc1,> 11.4 µM
7,Cc1nnc(S(=O)(=O)c2ccc(N=Nc3c(N)nc(N)nc3N)cc2)s1,> 11.4 µM
8,COc1ccc2c(=O)cc(-c3ccncc3)oc2c1OC,> 11.4 µM
9,COc1cccc2c1[C@H](CO)N1[C@H](C#N)[C@@H]3C[C@H](C(=O)O)[C@@H]([C@@H]1C2)N3C,> 11.4 µM
10,CN(C)CCCN1c2ccc3ccccc3c2Sc2cccc(Cl)c21,> 11.4 µM
11,COc1cccc(Nc2ncc3ncc(=O)n(C4CC4)c3n2)c1,> 11.4 µM
12,CN(C)CCCN1c2ccc(O)cc2Sc2ccc(Cl)cc21,9.49 µM (active)
13,C=C(C)COc1ccc2c(c1)CCC1C2CC[C@]2(C)C(=O)/C(=N/O)CC12 (stereo not given in full),> 11.4 µM
14,CCCCNN,> 11.4 µM
15,CC(CC(=O)O)(CC(=O)O)c1ccccc1,> 11.4 µM
16,OC[C@@H]1O[C@@H](N2CCN([C@@H]3O[C@@H](CO)[C@@H](O)[C@H](O)[C@H]3O)CC2)[C@@H](O)[C@H](O)[C@H]1O,> 11.4 µM
17,O=C1c2ccccc2C(O)(O)[C@@]1(O)[C@]1(O)C(=O)c2ccccc2C1(O)O,> 11.4 µM
18,c1ccc2cc(NCNc3ccc4ccccc4c3)ccc2c1,> 11.4 µM
19,N#Cc1c(NC(=O)C(F)(F)F)sc2c3c(=O)c4ccccc4c(=O)c=3oc3ccccc3c12,> 11.4 µM
20,NCCSCCC(=O)O,> 11.4 µM

row,Structure (SMILES),Potency
1,O=C1Oc2ccccc2C(=O)/C1=C\N1C(=O)N/C(=C\c2ccccc2O)C1=O,> 11.4 µM
2,CC(=O)Nc1ccc(Cc2ccc3[nH]c(=O)cc(C)c3c2)cc1,> 11.4 µM
3,Cc1cccc(CNc2ncnc3ccc(-c4ccc(C(=O)N(C)C)cc4)cc23)c1,> 11.4 µM
4,COc1ccc2nc3cc(Cl)ccc3c(Nc3ccc(O)c(CN4CCN(C)CC4)c3)c2c1,> 11.4 µM
5,C[C@@H]1CCCN(C[C@@H](O)CN2CCCc3ccccc32)C1,> 11.4 µM
6,C[N+](C)([O-])CCC=C1c2ccccc2CCc2ccccc21,> 11.4 µM
7,Cc1cc(Cl)nc(NC(=O)CSc2ccc(Cl)cc2)n1,> 11.4 µM
8,CSc1ccc2c(c1)N(CCCN(C)C)c1ccccc1S2,> 11.4 µM
9,C[C@@]12CC[C@@H]3[C@@H](CC[C@H]4C[C@@H](O)CC[C@]43C)[C@H]1CC[C@@H]2c1cc(C(F)(F)F)n[nH]1,> 11.4 µM
10,CC(=O)O[C@H]1CC[C@@]2(C)C(=CC[C@@H]3[C@@H]4CC[C@H](c5cc(C(F)(F)F)n(C(C)=O)n5)[C@]4(C)CC[C@@H]32)C1,> 11.4 µM
11,O=C1C(Cl)=C(Sc2nnc3c4ccccc4c4ccccc4c3n2)C(=O)c2ccccc21,> 11.4 µM
12,COCCn1c(=O)c(CCc2ccccc2)nc2cnc(Oc3cccc(Cl)c3)nc21,> 11.4 µM
13,Cc1c(S(=O)(=O)O)ccc(N=Nc2c(O)c(C(=O)O)cc3ccccc23)c1Cl,> 11.4 µM
14,Cc1ccc(N=Nc2c(O)c3ccccc3[nH]c2=O)c(S(=O)(=O)N(C)C)c1,> 11.4 µM
15,O=[N+]([O-])c1ccc(S(=O)(=O)Cc2ccccc2)c2nonc12,> 11.4 µM
16,Cn1c(=S)c2[nH]c(SCCCc3ccccc3)nc2n(C)c1=O,> 11.4 µM
17,C[C@]12CC[C@H]3c4ccc(O)cc4CC[C@@H]3[C@H]1CC[C@@H]2OC(=O)CCc1ccccc1,> 11.4 µM
18,Nc1nc(Sc2ccc([N+](=O)[O-])c3nonc23)c2[nH]cnc2n1,> 11.4 µM
19,CN(C)CCCn1c2c3ccccc3ccc2c2oc(=O)c3ccccc3c21,> 11.4 µM
20,CC(C)[C@H](Sc1nc(N)nc2nc[nH]c12)C(=O)O,> 11.4 µM
